Data from PubChem BioAssay (Tox21).
Active and inactive are the calls of the source. A call without a number means that no potency is given here. Calls come from the whole dose curve.

What follows are molecules tested against Muscarinic acetylcholine receptor M1 (Homo sapiens) (UniProt P11229) (assay: Cholinergic receptor muscarinic 1 (CHRM1) small molecule agonists, cell-based qHTS assay (AID 1963589; note: nearly all actives have a fitted effect of over 35% in size)). Settings: CHRM1-CHO cells, agonist mode, calcium flux fluorescence; series mostly up to 76.8 µM.
Chain of Muscarinic acetylcholine receptor M1 (Homo sapiens) (P11229 whole entry, looked up): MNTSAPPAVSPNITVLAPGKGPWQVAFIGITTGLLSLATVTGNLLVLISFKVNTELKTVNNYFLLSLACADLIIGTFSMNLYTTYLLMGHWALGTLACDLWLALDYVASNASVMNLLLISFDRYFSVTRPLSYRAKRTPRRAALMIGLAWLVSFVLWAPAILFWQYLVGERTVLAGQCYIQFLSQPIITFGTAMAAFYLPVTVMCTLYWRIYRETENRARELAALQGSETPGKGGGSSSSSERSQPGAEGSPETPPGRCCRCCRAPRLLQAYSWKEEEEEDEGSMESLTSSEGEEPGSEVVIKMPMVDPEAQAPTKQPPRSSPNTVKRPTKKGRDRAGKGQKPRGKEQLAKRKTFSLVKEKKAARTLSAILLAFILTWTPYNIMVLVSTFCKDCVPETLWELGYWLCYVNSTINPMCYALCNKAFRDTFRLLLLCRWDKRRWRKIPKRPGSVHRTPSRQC
Excerpt: National Center for Advancing Translational Sciences [NCATS]
Division of Preclinical Innovation [DPI]
U.S. Environmental Protection Agency [EPA]
National Institutes of Environmental Health Sciences [NIEHS]
National Toxicology Program [NTP]
U.S. Food and Drug Administration [FDA]
The CHRM1 is a muscarinic receptor. This receptor plays a crucial role in learning and memory processes and has long been identified as a promising therapeutic target for the improvement of cognitive decline in Alzheimer's disease (AD). The CHRM1-CHO cell line stably expressing human muscarinic acetylcholine receptor M1 (CHRM1) can be used for screening agonists and antagonists of interactions between CHRM1 and its ligands. The CHRM1-CHO Calcium Flux Assay is a homogeneous fluorescence-based assay for detecting the intracellular calcium level using FDSS kinetic plate reader system.
CHRM1-CHO cells were dispensed at 1000 cells/3uL/well in 1536-well black-clear bottom plates using a Multidrop Dispenser. After the assay plates were incubated at a 37 C/5% CO2 incubator for 18 h, 3 uL of Dye Loading Buffer was transferred to the assay plate by a Flying Reagent Dispenser. The assay plates were incubated at 37 C for 1h. For agonist mode, 23 nL of compounds dissolved in DMSO, positive controls or DMSO only was transferred to the assay plate by a pin tool. […] Each test compound was measured at 15 concentrations in three independent runs.

SMILES | Potency | activation
CC(C)(C)c1cc(Cc2cc(C(C)(C)C)c(O)c(C(C)(C)C)c2)cc(C(C)(C)C)c1O | inactive | –
COC(=O)c1ccc(C(=O)OC)cc1 | inactive | –
Cc1ccc(S(=O)(=O)NC2CCCCC2)cc1 | inactive | –
C=C(C)[C@H]1CC=C(C)C(=O)C1 | inactive | –
NCCCN1CCN(CCCN)CC1 | inactive | –
c1ccc2ncccc2c1 | inactive | –
N#CC1(c2ccc(F)cc2)CCC(=O)CC1 | inactive | –
CC1CCCC(=O)C1=O (stereo not given) | inactive | –
NC(=O)NC1N=C([O][Al])NC1=O (stereo not given) | inactive | –
CCOC(=O)c1ccc(OCCN2C[C@H](O)[C@@H](O)[C@H](O)[C@H]2CO)cc1 | inactive | –
NCC1CCCC(CN)C1 (stereo not given) | inactive | –
COc1ccccc1N=Nc1c(S(=O)(=O)O)cc2cc(S(=O)(=O)O)cc(NC(C)=O)c2c1O | inactive | –
CCC(C)(C)C | inactive | –
CCCCC(=O)N(C)C | inactive | –
NS(=O)(=O)c1ccc(N2CCCCS2(=O)=O)cc1 | inactive | –
Nc1cc(C(Cl)=C(Cl)Cl)c(S(N)(=O)=O)cc1S(N)(=O)=O | inactive | –
CC(C)(C)c1ccc(O)c(C(C)(C)C)c1 | inactive | –
CCCCOCCCC | inactive | –
Cc1ccc2c(ccc3ccccc32)c1 | inactive | –
CC[C@H](c1ccc(O)cc1)[C@@H](CC)c1ccc(O)cc1 | inactive | –

SMILES | Potency | activation
c1c[nH]cn1 | inactive | –
Oc1cc(O)c2c(c1)O[C@H](c1ccc(O)c(O)c1)[C@H](O)C2 | inactive | –
OCC(O)CN1CCN(c2ccccc2)CC1 (stereo not given) | inactive | –
N[C@H](C(=O)O)c1ccc(O)cc1 | – | 0.717% [at 15.8 µM] (inactive)
CCC(CO)(CO)CO | inactive | –
FC(F)(F)c1ccccc1Cl | inactive | –
CC(C)[C@@H]1CC[C@@H](C)CC1=O | inactive | –
CCCOCCO | inactive | –
NC/C=C/C(=O)O | inactive | –
O=[N+]([O-])c1cncn1CCN1CCOCC1 | inactive | –
CC(C)(c1ccccc1)c1ccc(Nc2ccc(C(C)(C)c3ccccc3)cc2)cc1 | inactive | –
CN(C)c1ccc(C(=N)c2ccc(N(C)C)cc2)cc1 | inactive | –
O=C(O)CNc1ccccc1 | inactive | –
CC(C)CC=O | inactive | –
CO[Si](CCCCl)(OC)OC | inactive | –
Nc1ccc2c(S(=O)(=O)O)cccc2c1S(=O)(=O)O | inactive | –
COC(OC)OC | inactive | –
Cc1c(N)cccc1C(F)(F)F | inactive | –
CC1=CC[C@@]23C[C@@H]1C(C)(C)[C@@H]2CC[C@H]3C | inactive | –
CCCCCCCCCCCCCCCCBr | – | -0.125% [at 15.8 µM] (inactive)
